# Source: PubChem BioAssay (NCATS)
# Inconclusive results are not listed. Entries that show only a call come without a potency. The source made the active and inactive calls. Unless noted, calls come from the whole dose curve; as a rule, active = well fitted curve in the direction sought with a large enough effect; inconclusive = small, poorly fitted or top-dose-only effect, or another doubt; inactive = no such curve, though single readings can be large; an effect the other way counts as inactive or inconclusive.
# Key:
# [1] = S16 Schwann cell PMP22 intronic element firefly luciferase assay (AID 624032); note: nearly all actives have a fitted effect of over 30% in size; note: potency is the fitted concentration of half-maximal effect
# Outline: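 Rat S16 Schwann cells stably carrying firefly luciferase driven by a PMP22 intronic element, in 10% FBS, treated 24 h at 37 C. ONE-Glo luminescence normalized to PTC124 control and DMSO (0%); curves classed by r2, magnitude and activity.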
# 3D7 = assay: qHTS profiling for inhibitors of Plasmodium falciparum proliferation (AID 504749); note: nearly all actives have a fitted effect of over 60% in size; note: potency is the fitted concentration of half-maximal effect; conditions: P. falciparum in erythrocytes, SYBR Green DNA, 72 h; series mostly up to 28.7 µM
# Outline: (§1)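 Each compound contacts P. falciparum-infected red blood cells for 72 h at 37 C; lysis buffer (Tris, EDTA, saponin, Triton X, SYBR Green I) is added and fluorescence measured next morning; values normalized to controls.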
# ATS95 = assay: as above; conditions: P. falciparum in erythrocytes, SYBR Green DNA, 72 h; series mostly up to 28.7 µM
# Outline: as §1
# CP194 = assay: as above; conditions: P. falciparum in erythrocytes, SYBR Green DNA, 72 h; series mostly up to 28.7 µM
# Outline: as §1
# CP203 = assay: as above; conditions: P. falciparum in erythrocytes, SYBR Green DNA, 72 h; series mostly up to 28.7 µM
# Outline: as §1
# CP260 = assay: as above; conditions: P. falciparum in erythrocytes, SYBR Green DNA, 72 h; series mostly up to 28.7 µM
# Outline: as §1
# CP266 = assay: as above; conditions: P. falciparum in erythrocytes, SYBR Green DNA, 72 h; series mostly up to 28.7 µM
# Outline: as §1
# CP335 = assay: as above; conditions: P. falciparum in erythrocytes, SYBR Green DNA, 72 h; series mostly up to 28.7 µM
# Outline: as §1
# DIV14 = assay: as above; conditions: P. falciparum in erythrocytes, SYBR Green DNA, 72 h; series mostly up to 28.7 µM
# Outline: as §1
# Dd2 = assay: as above; conditions: P. falciparum in erythrocytes, SYBR Green DNA, 72 h; series mostly up to 28.7 µM
# Outline: as §1
# PC26 = assay: as above; conditions: P. falciparum in erythrocytes, SYBR Green DNA, 72 h; series mostly up to 28.7 µM
# Outline: as §1
# TAB165 = assay: as above; conditions: P. falciparum in erythrocytes, SYBR Green DNA, 72 h; series mostly up to 28.7 µM
# Outline: as §1
# [2] = target: Luciferin 4-monooxygenase (Photinus pyralis) (UniProt P08659); assay: Biochemical firefly luciferase enzyme assay for NPC (AID 624030);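 note: purified P. pyralis luciferase at 10 nM with luciferin and ATP substrate; nearly all actives have a fitted effect of over 70% in size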
# Luciferin 4-monooxygenase (Photinus pyralis), sequence (P08659 whole entry, looked up): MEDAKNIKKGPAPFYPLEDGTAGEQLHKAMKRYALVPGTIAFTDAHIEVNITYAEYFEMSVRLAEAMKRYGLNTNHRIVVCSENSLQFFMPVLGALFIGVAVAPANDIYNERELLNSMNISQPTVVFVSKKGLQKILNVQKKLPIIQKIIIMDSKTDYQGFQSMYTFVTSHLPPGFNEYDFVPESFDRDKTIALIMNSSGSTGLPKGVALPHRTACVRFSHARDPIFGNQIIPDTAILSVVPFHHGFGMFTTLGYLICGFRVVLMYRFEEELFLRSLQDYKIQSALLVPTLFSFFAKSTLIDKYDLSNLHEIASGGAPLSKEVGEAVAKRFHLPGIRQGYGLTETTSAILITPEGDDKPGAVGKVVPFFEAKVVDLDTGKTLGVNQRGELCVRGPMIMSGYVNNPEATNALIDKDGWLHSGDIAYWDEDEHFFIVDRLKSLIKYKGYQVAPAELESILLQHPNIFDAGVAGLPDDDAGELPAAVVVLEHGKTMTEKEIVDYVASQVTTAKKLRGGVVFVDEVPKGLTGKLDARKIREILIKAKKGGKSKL
# Outline: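 Purified P. pyralis luciferase at 10 nM in 50 mM Tris Acetate (final), luminescence read within 5 minutes of enzyme addition to compounds. Activity normalised to PTC124 versus DMSO; concentration-response curves classed by r2, magnitude and activity.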
# [3] = S16 Schwann cell PMP22 intronic element beta-lactamase assay (AID 624044; calls by dose curve; note: nearly all actives have a fitted effect of over 15% in size)
# Outline: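 Beta-lactamase reporter under a PMP22 intronic regulatory element in stable S16 rat Schwann cells; 24 h compound exposure. 460 nm blue signal normalized between DMSO (0%) and potassium clavulanate, with 535 nm FRET tracking viability; curves classed by r2 and response.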
# CP262 = assay: qHTS profiling for inhibitors of Plasmodium falciparum proliferation (AID 504749); note: nearly all actives have a fitted effect of over 60% in size; note: potency is the fitted concentration of half-maximal effect; conditions: P. falciparum in erythrocytes, SYBR Green DNA, 72 h; series mostly up to 28.7 µM
# Outline: as §1
# CP325 = assay: as above; conditions: P. falciparum in erythrocytes, SYBR Green DNA, 72 h; series mostly up to 28.7 µM
# Outline: as §1
# N140 = assay: as above; conditions: P. falciparum in erythrocytes, SYBR Green DNA, 72 h; series mostly up to 28.7 µM
# Outline: as §1
# P93_24 = assay: as above; conditions: P. falciparum in erythrocytes, SYBR Green DNA, 72 h; series mostly up to 28.7 µM
# Outline: as §1
# CP269 = assay: as above; conditions: P. falciparum in erythrocytes, SYBR Green DNA, 72 h; series mostly up to 28.7 µM
# Outline: as §1
# FAB9 = assay: as above; conditions: P. falciparum in erythrocytes, SYBR Green DNA, 72 h; series mostly up to 28.7 µM
# Outline: as §1
Structure (SMILES),Potency [1],Potency (3D7),Potency (ATS95),Potency (CP194),Potency (CP203),Potency (CP260),Potency (CP266),Potency (CP335),Potency (DIV14),Potency (Dd2),Potency (PC26),Potency (TAB165),outcome [2],outcome [3],Potency (CP262),Potency (CP325),Potency (N140),Potency (P93_24),Potency (CP269),Potency (FAB9)
OC[C@H](S)CS,7.21 µM (active),3.16 µM (active),12.6 µM (active),inactive,inactive,0.891 µM (active),inactive,3.38 µM (active),12 µM (active),2.24 µM (active),inactive,inactive,–,–,–,–,–,–,–,–
CCc1ccc2c(c1)N(C[C@H](C)CN(C)C)c1ccccc1S2,inactive,–,–,–,–,–,inactive,–,8.49 µM (active),–,–,–,inactive,inactive,inactive,inactive,inactive,7.94 µM (active),–,–
N[C@H](COP(=O)(O)O)C(=O)O,inactive,inactive,inactive,inactive,inactive,inactive,inactive,inactive,inactive,inactive,inactive,inactive,inactive,inactive,inactive,inactive,inactive,inactive,inactive,inactive
C(=C/c1ccccc1)/CN1CCN(C(c2ccccc2)c2ccccc2)CC1,–,–,inactive,inactive,inactive,–,inactive,–,–,–,inactive,inactive,inactive,inactive,inactive,inactive,inactive,inactive,inactive,inactive
C[N+]1(C)[C@@H]2CC(OC(=O)[C@@H](CO)c3ccccc3)C[C@@H]1[C@H]1O[C@H]12 (some centres undefined),inactive,inactive,–,–,inactive,inactive,inactive,inactive,inactive,inactive,inactive,inactive,inactive,inactive,inactive,inactive,inactive,inactive,inactive,inactive
CC(=O)N1CCN(c2ccc(OC[C@@H]3CO[C@@](Cn4ccnc4)(c4ccc(Cl)cc4Cl)O3)cc2)CC1,inactive,inactive,inactive,–,–,inactive,–,–,–,inactive,–,–,inactive,inactive,inactive,inactive,inactive,–,inactive,inactive
COc1cc2nc(N(C)CCCNC(=O)[C@@H]3CCCO3)nc(N)c2cc1OC,inactive,inactive,inactive,inactive,inactive,inactive,–,inactive,inactive,inactive,inactive,inactive,inactive,inactive,inactive,inactive,inactive,inactive,inactive,inactive
